# Whole data set: some 33,000 sequences, median “e-score” near -0.038, cut for the highest 2% near 0.33. Many of the other results were omitted from the sample, so the highest values are more common in it than they were.
# Target: T1, GST-Rok-C97-191 (Bacillus subtilis subsp. subtilis str. …, UniProt O34857 97-191)
# T1 sequence: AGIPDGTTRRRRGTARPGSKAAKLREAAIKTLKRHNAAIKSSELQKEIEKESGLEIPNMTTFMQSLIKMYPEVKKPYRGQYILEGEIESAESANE
# Assay: protein binding microarray; Rok is a gene silencer of Bacillus subtilis; high values mean tight binding
# Conditions: protein: recombinant; tags: GST (pTH5325, pDEST15-Magic modified); dsDNA, one strand shown
# Procedure, shortened: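 Every oligonucleotide joins a 25-mer constant primer to a 35-mer variable part drawn from a de Bruijn sequence of order 10, so each non-palindromic 8-mer appears at least 32 times and each palindromic 8-mer 16 times. The preference for every 8-mer is reported as a unitless, rank-based enrichment score (E-score). This score spans 0.5 for the most favored 8-mer to −0.5 for the most disfavored.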
row,Sequence,binding signal [E-score]
1,GCTAGTAC,0.184
2,ACATCATG,-0.155
3,ATAGTTTC,0.292
4,ACGACTTC,0.0725
5,AGCGGTAG,0.33
6,ACTAAACC,-0.0801
7,AACAAGTT,0.0415
8,AGGCCGGA,-0.102
9,ACTACCAC,0.383
10,GAGTTATA,0.213
11,CATAATGA,0.175
12,AAGTAACA,0.177
13,CAATACTA,0.217
14,GTGCGAAC,-0.184
15,ATAATATC,0.209
16,TAAATGCA,0.289
17,ATAAACGG,0.19
18,ACAAGTCT,-0.182
19,GACTTGGC,-0.0709
20,CATCCAAC,-0.0608
21,GCGCAATA,0.0439
22,AATAGTAT,0.332

row,Sequence,binding signal [E-score]
1,AGTAGGTA,0.4
2,CTATTATA,0.329
3,CAAATCTC,0.0537
4,CGGTAGAA,0.411
5,AGTACAAT,0.269
6,CATCTATC,0.201
7,GTAAACTA,0.364
8,AGTACTGG,0.0209
9,CGTTCTAG,0.22
10,AATGATGA,0.00727
11,CTGGTATA,0.205
12,CGAGTGCG,-0.0584
13,GTATAACA,0.141
14,ATATGTAC,0.309
15,GTATTCGA,0.15
16,ATAATTAC,0.332
17,ATGAATCA,-0.0987
18,GCTCGTCA,-0.151
19,CTACTTCA,0.207
20,ACAAAGTA,0.275
21,CAGTTGAC,0.0118
22,CTTGAAGA,-0.0244

row,Sequence,binding signal [E-score]
1,AGCAATTG,0.332
2,ACTACCCG,0.0272
3,CCAACCTA,-0.0204
4,ACCTAAAA,0.295
5,CAGTAACA,0.114
6,AGTACTAC,0.35
7,TAGTAAAA,0.37
8,GAAATCTC,0.209
9,GTATTTTA,0.376
10,AACGGGCT,-0.138
11,AGATGTAA,0.191
12,ATACATAC,0.338
13,TGGCAAAA,0.122
14,GACCGGGA,-0.0628
15,CTAGATTC,0.166
16,CATCTACC,0.222
17,GATATTAC,0.328
18,GCACTTGA,-0.0251
19,TAACGGTA,0.278
20,TACAAATA,0.359
21,ATAGCTAT,0.402
22,CGTCATAC,0.0184

row,Sequence,binding signal [E-score]
1,ACCAACTA,0.161
2,AACCCCTA,-0.0905
3,CACCTAAA,0.0109
4,TGAGAAAA,0.154
5,GAAACTCC,0.0382
6,CTTATATC,0.117
7,CATAGTAG,0.195
8,AAGCGGAC,-0.0303
9,CGAATCTA,0.256
10,TACGGCCA,-0.0766
11,ACTAATGC,0.262
12,TCCCTAAA,-0.186
13,GTACCATA,0.362
14,ATTTACTG,0.319
15,GTCGCCTA,-0.125
16,ATAGAATC,0.274
17,AACTAGCG,0.256
18,GATATATC,0.403
19,ATGGTAGA,0.448
20,AGTCAAGG,-0.145
21,CAGTTATG,0.0833
22,GTTAAAAC,0.0593

row,Sequence,binding signal [E-score]
1,AAGAGTAG,0.212
2,GATATAGC,0.0553
3,AACTAGTA,0.47
4,ACGGGACT,0.158
5,CATAATAC,0.191
6,AACAGCGT,-0.0978
7,AATCTGTG,-0.0756
8,CAAATTAC,0.33
9,ATGGTAGG,0.278
10,ATAGTAAC,0.28
11,TGTAAACA,0.079
12,AGAGATAC,0.166
13,CCAATTAC,0.0758
14,GTCAGGAC,-0.147
15,CCCACCTA,-0.0708
16,AAGTAGCA,0.259
17,AAGATATG,0.117
18,GAATCGCA,-0.139
19,TAATAATA,0.424
20,ACTGTTGC,0.119
21,GCTAGATA,0.288
22,CTATCTTA,0.227

# — paper PMC6212790, “How bacterial xenogeneic silencer rok distinguishes foreign from self DNA in its resident genome”
